In PubChem BioAssay:
Active and inactive are the calls of the source.

How the values were obtained:
Albumin (Bos taurus) = Albumin (Bos taurus) (UniProt P02769); assay: bovine serum albumin binders on microarray, profiling panel, artefact control for SMM control protein annotation, biochemical, small-molecule microarray, Alexa647 label, 635/667 nm fluorescence (AID 1118); conditions: BSA-A647 binding, fluorescence 635 nm, higher = more signal;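 also: score merges 667 nm emission intensity and signal-to-noise per printed compound spot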
[1] = small-molecule microarray binders of probe aXIP, primary screen, biochemical, NeuroSMM set, 635/667 nm fluorescence (AID 1119); conditions: higher = more signal, called active from +8 up or from −8 down;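 also: probe is the protein aXip251-270 applied at 1 µg/mL to compound-printed slides; binding of probe to printed compounds measured as 667 nm fluorescence plus signal to noise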
[2] = small-molecule binders of probe aNOTCH3, primary screen, biochemical, small-molecule microarray, 635/667 nm fluorescence (AID 1120); conditions: higher = more signal;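 also: probe is a biotin-tagged antibody raised against NOTCH3 rather than NOTCH3 protein; score merges spot fluorescence near 667 nm with spot signal to noise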
[3] = small-molecule binders of probe aNOTCH2, primary screen, biochemical, small-molecule microarray, 635/667 nm fluorescence (AID 1121); conditions: higher = more signal;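 also: score merges feature fluorescence read at 667 nm with its signal to noise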
[4] = target: Carbonic anhydrase 2 (Homo sapiens) (UniProt P00918); assay: CAII small-molecule binders, profiling panel, biochemical, small-molecule microarray, Alexa647-labelled CAII (AID 1122); conditions: CAII-A647 binding fluorescence, higher = more signal
[5] = COS7 lysate on small-molecule microarray, probe aHis, 635 nm (AID 1123); conditions: COS7 cell lysate, fluorescence, higher = more signal;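 also: z-score combines 667nm fluorescence intensity with signal-to-noise per printed compound spot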
[6] = compound binding in COS7 lysate, probe aLAP1, primary screen, cell lysate, small-molecule microarray (AID 1124); conditions: probe aLAP1, fluorescence, higher = more signal;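 also: lysate comes from COS7 cells expressing LAP1 and is applied at 0.3 µg/mL; score merges spot fluorescence near 667 nm with signal-to-noise over triplicate slides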
Sam68 (KHDRBS1) = assay: Sam68 small-molecule binders, primary screen, biochemical, small-molecule microarray, 635 nm fluorescence (AID 1125); conditions: small-molecule microarray binding, higher = more signal;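 also: score merges 667 nm channel intensity with signal to noise over triplicate slides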
[7] = system: Chordin-like protein 2 (CHRDL2); assay: CHRDL2 small-molecule binders, primary screen, biochemical, small-molecule microarray, 635 nm fluorescence (AID 1126); conditions: small-molecule microarray binding, fluorescence 635 nm; higher = more signal;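 also: printed compound slides probed with Chrdl2 protein at 4 µg/mL for 1 h at 4 C; score merges 667 nm emission intensity with signal to noise over three replicate slides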
[8] = target: Concanavalin-A (Canavalia ensiformis) (UniProt P02866); assay: ConA small-molecule binders, primary screen, artefact control for SMM control protein annotation, biochemical, small-molecule microarray, Alexa647 label, 635 nm (AID 1127); conditions: ConA-A647 binding fluorescence, higher = more signal;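 also: z combines 667 nm emission intensity with signal-to-noise across three replicate slides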
[9] = anti-His antibody binders, primary screen, artefact control for SMM control protein annotation, biochemical, small-molecule microarray, 635 nm fluorescence (AID 1128); conditions: anti-His Alexa647 antibody binding, higher = more signal;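 also: score merges feature fluorescence with signal-to-noise for each printed compound spot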
[10] = system: Human papillomavirus type 1a E7 protein (residues 1-88); assay: HPV1a E7 small-molecule binders, primary screen, biochemical, small-molecule microarray, residues 1-88, 635 nm (AID 1129); conditions: small-molecule microarray binding, fluorescence 635 nm; higher = more signal
[11] = target: Focal adhesion kinase 1 (Homo sapiens) (UniProt Q05397); assay: small-molecule microarray binders of FAK, primary screen, biochemical, 635/667 nm fluorescence, BSA, DTT (AID 1130); conditions: PTK2 binding, 635 nm fluorescence, higher = more signal;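 also: composite of spot emission at 667 nm and signal to noise over triplicate slides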
[12] = system: Fibrinogen (Alexa647-labelled); assay: fibrinogen binders on compound microarrays, profiling panel, artefact control for SMM control-protein annotation, biochemical, small-molecule microarray, 635/667 nm fluorescence (AID 1131); conditions: fibrinogen-A647 binding fluorescence, higher = more signal;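 also: z-score merges 667 nm fluorescence with per-spot signal-to-noise over triplicate slides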
[13] = target: Follistatin (Homo sapiens) (UniProt P19883); assay: follistatin binders on small-molecule microarrays, primary screen, biochemical, small-molecule microarray, 635/667 nm fluorescence (AID 1132); conditions: FST binding, 635 nm fluorescence, higher = more signal
[14] = target: Fibroblast growth factor 2 (Homo sapiens) (UniProt P09038); assay: FGF2 binders on small-molecule microarrays, primary screen, biochemical, small-molecule microarray, 635/667 nm fluorescence (AID 1133); conditions: small-molecule microarray binding, FGF2, fluorescence 635/667; higher = more signal
[15] = mitochondrial membrane potential change in A549 cells, profiling panel, cell-based, JC-1 fluorescence, basal, 24 h, 100 nL (AID 1138); conditions: higher = more signal;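 also: A549 lung adenocarcinoma cells under basal conditions with no added stimulus; test concentration not given here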
Lefty1 = Lefty1 binders on small-molecule microarrays, primary screen, biochemical, small-molecule microarray, 635/667 nm fluorescence (AID 1139); conditions: small-molecule microarray binding, fluorescence 635/667; higher = more signal
[16] = system: wheat germ agglutinin (Triticum aestivum), Alexa647-labelled; assay: wheat germ agglutinin binders on compound microarrays, profiling panel, artefact control for SMM control-protein annotation, biochemical, small-molecule microarray, 635/667 nm fluorescence (AID 1140); conditions: WGA-A647 binding, 635 nm fluorescence, higher = more signal;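 also: score merges 667 nm feature emission with signal to noise over triplicate slides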
[17] = target: Luciferin 4-monooxygenase (Photinus pyralis) (UniProt P08659); assay: firefly luciferase enzyme inhibitors, primary screen, biochemical, luminescence, purified enzyme, 2006 set (AID 1141); conditions: SteadyGlo luminescence, 30 min, higher = more signal, called active from +8 up or from −8 down;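 also: cell-free assay with purified firefly luciferase at 100 ng per well in PBS; test concentration not given here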
Sequence of Luciferin 4-monooxygenase (Photinus pyralis) (P08659 whole entry, looked up): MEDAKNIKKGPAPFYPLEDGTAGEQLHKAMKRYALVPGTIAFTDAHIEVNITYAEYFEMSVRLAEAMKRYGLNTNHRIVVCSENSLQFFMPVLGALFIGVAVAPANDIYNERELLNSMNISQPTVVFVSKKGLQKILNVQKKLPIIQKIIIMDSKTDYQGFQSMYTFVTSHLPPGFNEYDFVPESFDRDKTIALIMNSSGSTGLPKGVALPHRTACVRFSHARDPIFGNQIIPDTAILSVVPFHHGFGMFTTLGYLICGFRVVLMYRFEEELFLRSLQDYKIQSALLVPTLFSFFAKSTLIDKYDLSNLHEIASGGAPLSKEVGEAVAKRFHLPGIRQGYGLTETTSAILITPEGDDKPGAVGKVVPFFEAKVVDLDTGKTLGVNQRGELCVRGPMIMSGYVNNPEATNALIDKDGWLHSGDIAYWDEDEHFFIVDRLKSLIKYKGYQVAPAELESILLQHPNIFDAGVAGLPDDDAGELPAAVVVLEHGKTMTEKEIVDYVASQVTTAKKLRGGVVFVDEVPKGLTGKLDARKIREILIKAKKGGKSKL

Sequence of Focal adhesion kinase 1 (Homo sapiens) (Q05397 whole entry, looked up): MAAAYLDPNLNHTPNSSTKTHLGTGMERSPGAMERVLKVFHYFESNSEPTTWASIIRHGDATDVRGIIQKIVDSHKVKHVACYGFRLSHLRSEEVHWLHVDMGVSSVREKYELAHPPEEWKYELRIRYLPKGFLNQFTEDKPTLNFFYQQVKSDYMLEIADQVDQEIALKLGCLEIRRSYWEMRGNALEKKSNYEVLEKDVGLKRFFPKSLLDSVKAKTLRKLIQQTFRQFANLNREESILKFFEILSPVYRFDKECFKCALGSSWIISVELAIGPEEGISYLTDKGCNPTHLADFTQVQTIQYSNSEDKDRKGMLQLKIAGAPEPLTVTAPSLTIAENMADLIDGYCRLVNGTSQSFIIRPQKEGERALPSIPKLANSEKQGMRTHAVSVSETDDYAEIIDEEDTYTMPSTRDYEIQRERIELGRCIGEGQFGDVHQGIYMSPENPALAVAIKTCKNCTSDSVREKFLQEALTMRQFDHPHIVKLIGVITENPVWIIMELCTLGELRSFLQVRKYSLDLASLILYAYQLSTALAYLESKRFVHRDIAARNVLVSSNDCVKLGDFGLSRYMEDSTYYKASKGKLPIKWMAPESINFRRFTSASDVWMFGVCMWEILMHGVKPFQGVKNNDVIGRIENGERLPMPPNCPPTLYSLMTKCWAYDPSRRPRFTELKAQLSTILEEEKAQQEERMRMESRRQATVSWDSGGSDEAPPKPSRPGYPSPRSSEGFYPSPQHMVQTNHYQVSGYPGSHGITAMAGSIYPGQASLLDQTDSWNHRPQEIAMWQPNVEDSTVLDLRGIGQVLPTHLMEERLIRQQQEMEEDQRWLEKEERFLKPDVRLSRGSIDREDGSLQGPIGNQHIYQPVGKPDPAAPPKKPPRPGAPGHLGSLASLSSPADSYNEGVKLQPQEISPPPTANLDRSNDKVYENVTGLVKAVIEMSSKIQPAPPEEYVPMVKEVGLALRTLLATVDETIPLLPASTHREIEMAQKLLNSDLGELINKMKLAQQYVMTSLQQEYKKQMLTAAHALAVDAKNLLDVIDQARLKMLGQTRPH
Sequence of Follistatin (Homo sapiens) (P19883 whole entry, looked up): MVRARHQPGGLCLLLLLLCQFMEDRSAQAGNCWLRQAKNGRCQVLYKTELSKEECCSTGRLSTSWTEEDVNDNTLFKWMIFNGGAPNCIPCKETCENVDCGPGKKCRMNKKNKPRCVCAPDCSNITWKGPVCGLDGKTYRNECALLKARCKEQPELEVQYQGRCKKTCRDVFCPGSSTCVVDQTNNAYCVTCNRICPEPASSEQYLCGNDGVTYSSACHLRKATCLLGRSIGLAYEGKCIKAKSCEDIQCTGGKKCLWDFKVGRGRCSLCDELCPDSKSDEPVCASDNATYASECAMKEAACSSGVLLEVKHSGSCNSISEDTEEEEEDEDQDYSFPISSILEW
Sequence of Albumin (Bos taurus) (P02769 whole entry, looked up): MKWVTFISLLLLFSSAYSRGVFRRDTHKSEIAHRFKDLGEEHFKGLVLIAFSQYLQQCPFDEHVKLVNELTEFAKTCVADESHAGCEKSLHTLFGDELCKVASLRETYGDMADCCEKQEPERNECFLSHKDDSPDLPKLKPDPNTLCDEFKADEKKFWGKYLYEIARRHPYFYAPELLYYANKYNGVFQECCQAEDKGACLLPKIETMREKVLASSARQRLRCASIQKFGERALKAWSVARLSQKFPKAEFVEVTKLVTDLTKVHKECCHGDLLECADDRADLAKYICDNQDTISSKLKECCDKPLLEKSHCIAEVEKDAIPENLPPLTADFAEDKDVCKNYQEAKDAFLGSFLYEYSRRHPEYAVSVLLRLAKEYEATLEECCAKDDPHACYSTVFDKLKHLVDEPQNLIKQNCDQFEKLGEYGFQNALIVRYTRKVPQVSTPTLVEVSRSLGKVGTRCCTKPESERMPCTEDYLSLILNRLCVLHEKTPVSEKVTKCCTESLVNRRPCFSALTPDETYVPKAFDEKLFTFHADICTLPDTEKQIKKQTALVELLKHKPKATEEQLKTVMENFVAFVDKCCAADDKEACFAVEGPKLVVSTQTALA
Sequence of Concanavalin-A (Canavalia ensiformis) (P02866 whole entry, looked up): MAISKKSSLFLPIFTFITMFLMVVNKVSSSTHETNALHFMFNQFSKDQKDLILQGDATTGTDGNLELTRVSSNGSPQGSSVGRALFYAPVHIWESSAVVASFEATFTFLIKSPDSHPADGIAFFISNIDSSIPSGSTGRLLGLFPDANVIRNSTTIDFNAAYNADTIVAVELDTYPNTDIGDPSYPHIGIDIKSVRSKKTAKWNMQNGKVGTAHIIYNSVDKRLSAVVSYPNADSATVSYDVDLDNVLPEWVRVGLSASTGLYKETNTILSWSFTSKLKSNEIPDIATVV
Sequence of Fibroblast growth factor 2 (Homo sapiens) (P09038 whole entry, looked up): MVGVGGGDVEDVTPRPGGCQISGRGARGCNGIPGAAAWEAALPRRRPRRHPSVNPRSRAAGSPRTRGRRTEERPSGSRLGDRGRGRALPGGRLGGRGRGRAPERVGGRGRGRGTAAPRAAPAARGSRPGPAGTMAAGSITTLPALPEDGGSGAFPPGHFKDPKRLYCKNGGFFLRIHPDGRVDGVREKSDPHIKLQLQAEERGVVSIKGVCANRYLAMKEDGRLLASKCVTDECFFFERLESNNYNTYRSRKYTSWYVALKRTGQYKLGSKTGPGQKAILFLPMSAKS

Compound | composite z-score (Albumin (Bos taurus)) | composite Z-score [1] | composite z-score [2] | composite z-score [3] | composite z-score [4] | composite z-score [5] | composite z-score [6] | composite z-score (Sam68 (KHDRBS1)) | composite z-score [7] | composite z-score [8] | composite z-score [9] | composite z-score [10] | composite z-score [11] | composite z-score [12] | composite z-score [13] | composite z-score [14] | z-score [15] | composite z-score (Lefty1) | composite z-score [16] | z-score [17]
C[N+](C)(C)CCCC[C@@H]1NC(=O)[C@H]2C[C@@H](C(=O)NCCCCCCNC(=O)CS)[C@@H](c3cccc(OCCO)c3)N2C1=O | 0.492 | 3.4 (inactive) | -0.246 | -0.146 | 0.881 | 1.8 | 0.864 | -0.365 | -1.44 | -0.338 | 1.03 | -0.945 | 0.434 | -1.56 | 0.897 | 0.885 | -0.32 | -1.36 | 0.396 | -0.252 (inactive)
Cc1ccc(S[C@]2(C(=O)NCCCN(C)C)CC(=O)N(Cc3cc(C(F)(F)F)cc(C(F)(F)F)c3)[C@@H]2c2ccc(CO)cc2I)cc1 | -0.39 | -0.86 (inactive) | 0.462 | -0.0492 | 0.773 | 0.961 | 0.135 | 0.375 | -0.395 | -1.79 | 0.336 | -0.77 | -0.0785 | -0.604 | -0.816 | -0.862 | 0.197 | -0.536 | 0.0799 | 0.828 (inactive)
CC(C)=CCCC(C)=CC(O)C1C=CC2C(=O)N(C)C(=O)C2N1Nc1ccccc1 (stereo not given) | 0.919 | -0.305 (inactive) | 0.286 | -0.011 | 0.435 | 2.66 | 0.309 | 1.3 | 1.28 | 1.18 | 1.17 | 1.21 | 0.832 | 1.03 | 1.38 | 0.709 | 0.797 | 1.08 | 1.22 | 0.15 (inactive)
COC(=O)c1c(CC[C@@H](CO)NC(=O)NCCn2cc(C3(O)CCCC3)nn2)oc(C(C)=O)c1C(=O)OC | 0.351 | -0.79 (inactive) | -0.209 | -0.128 | 0.745 | 0.603 | -0.108 | 0.492 | -0.505 | -0.027 | 0.828 | 0.0881 | 0.182 | 0.292 | -0.273 | 0.247 | -0.415 | 0.199 | 0.128 | 0.7 (inactive)
N#Cc1ccc(NN2C(C(O)C(c3ccccc3)c3ccccc3)C=CC3C(=O)N(c4ccccc4)C(=O)C32)cc1 (stereo not given) | 0.983 | -0.442 (inactive) | 0.673 | 0.11 | 0.407 | 2.95 | -0.0751 | 1.3 | -0.558 | 1.17 | 0.238 | 1.26 | 0.545 | 1.01 | 0.337 | -0.469 | 1.49 | -0.0452 | 1.4 | 0.523 (inactive)
COc1ccc(CCNC(=O)[C@@H]2c3ccccc3C(=O)N(Cc3ccccc3Cl)[C@H]2c2ccc(CO)cc2)cc1 | 0.0645 | -0.145 (inactive) | -0.0647 | -0.0712 | 0.363 | 1.47 | 0.0463 | 0.579 | -0.014 | 0.207 | 0.218 | 1.14 | 0.224 | 0.435 | 0.495 | 0.187 | 2.4 | -0.0833 | 0.261 | -0.745 (inactive)
C=C[C@H](OC)[C@@H](OC(=O)Nc1ccc(OC)cc1)c1ccc(O)c(F)c1 | -1.15 | 0.111 (inactive) | -0.333 | -0.217 | 0.562 | 2.28 | 0.953 | 0.96 | -1.85 | -1.15 | 2.08 | 0.424 | -0.585 | -1.5 | -1.07 | -1.23 | -0.944 | -0.288 | -1.28 | -6.53 (inactive)
[N-]=[N+]=Nc1ccccc1[C@H]1OC(c2ccc(OCCCO)cc2)=N[C@@]1(CCS(=O)(=O)c1ccccc1)C(N)=O | 0.485 | 0.211 (inactive) | 0.264 | 0.113 | 0.795 | 1.43 | 0.469 | 1.22 | 0.0869 | 0.868 | 2.95 | 1.22 | 0.26 | 0.938 | 0.794 | 0.0263 | 0.118 | -0.142 | 1.21 | -6.6 (inactive)
COC(=O)[C@H](Cc1ccccc1)N[C@@H](/C=C/C1CC1)[C@H](O)Cc1ccccc1 | 0.0881 | -0.16 (inactive) | -0.246 | -0.244 | 0.209 | -0.255 | 0.0885 | -0.0844 | -0.0635 | 0.65 | -0.477 | -0.236 | -0.415 | 0.475 | -0.405 | -0.489 | -0.349 | -0.21 | 0.319 | 0.702 (inactive)
COCCOC(=O)N1C(=O)[C@@]2(c3cc(C#CCCO)ccc31)[C@H](C(=O)N1CCCCCCC1)[C@H]1C(=O)O[C@H](c3ccccc3)[C@H](c3ccccc3)N1[C@@H]2c1ccc(OCCO)cc1 | 0.796 | 1.91 (inactive) | 1.33 | 0.833 | 0.549 | 2.75 | 0.906 | 1.3 | 1.26 | 1.16 | 1.19 | 1.2 | 0.959 | 0.769 | 1.4 | 1.51 | -0.821 | 1.6 | 1.35 | 0.242 (inactive)
C=CCNC(=O)[C@H]1[C@@H]2C(=O)O[C@@H](c3ccccc3)[C@@H](c3ccccc3)N2[C@@H](c2ccccc2OCCO)[C@]12C(=O)Nc1ccc(C#CCC(C(=O)OC)C(=O)OC)cc12 | -0.195 | 1.15 (inactive) | 0.308 | 0.0029 | 0.251 | 2.23 | 0.634 | 1.29 | 1.37 | 0.944 | 1.46 | 1.26 | 0.412 | 0.931 | 1.35 | 1.27 | 0.627 | 1.25 | 1.28 | 0.62 (inactive)
